37 compounds from PubChem BioAssay (EPA / NIEHS) can be followed below.

Broadly, the AC50 is the concentration at which the activity in the assay is half-maximal.

Molecules are shown by their SMILES. The source holds several records for some structures; these can differ, active in one and inactive in another. Active and inactive are the calls of the source. The calls were made as follows: active = hit-call score of the fitted dose curve at least 0.9, where 1 is the maximum; inactive = score below 0.9.

A short description of this assay: ATG_PBREM_CIS: Attagene CIS-FACTORIAL HepG2 Assay for human Phenobarbital-responsive Enhancer Module (PBREM) (AID 2282955). As to conditions: HepG2 PBREM cis-reporter, Attagene multiplexed transcription; actives raise or lower the signal. On the procedure:
ATG_CIS is a cell-based, multiplexed-readout assay that uses HepG2, a human liver cell line, with measurements taken at 24 hours after chemical dosing in a 24-well plate.ATG_PBREM_CIS is one of 52 assay component(s) measured or calculated from the ATG_CIS assay. It is designed to make measurements of mRNA induction, a form of inducible reporter, as detected with fluorescence intensity signals by Reverse transcription polymerase chain reaction (RT-PCR) and Capillary electrophoresis technology.Data from the assay component ATG_PBREM_CIS was analyzed into 1 assay endpoint. This assay endpoint, ATG_PBREM_CIS, was analyzed with bidirectional fitting relative to DMSO as the negative control and baseline of activity. Using a type of inducible reporter, measures of mRNA for gain or loss-of-signal activity can be used to understand the reporter gene at the transcription factor-level as they relate to the gene NR1I3. Furthermore, this assay endpoint can be referred to as a primary readout, because this assay has produced multiple assay endpoints where this one serves a reporter gene function. To generalize the intended target to other relatable targets, this assay endpoint is annotated to the nuclear receptor intended target family, where the subfamily is non-steroidal.
Human liver HepG2 cells are transiently transfected with multiple reporter transcription units (MRTUs) in 6-well plates using FuGene 6 reagent (Roche; 3 ml FuGene/1 mg DNA). The MRTU constructs are regulated by a cis-regulating element (promoter). […] A major difference between the CIS and TRANS system is that in CIS activities of endogenous TFs are measured, whereas the TRANS assay evaluates changes in activities of exogenous, chimeric NR-Gal4 proteins. […] At the end of 24 hour incubation, total RNA was isolated using TriZol reagent (Invitrogen). The isolated RNA is then reverse-transcribed using oligo(dT) primer and Mo-MLV reverse transcriptase (Invitrogen) with DNAse I (Ambion) treatment for 30 min. The one-tenth of the produced cDNA was amplified by PCR using Taq DNA polymerase (Invitrogen) and two reporter sequence-specific primers. The PCR products were fluorescently labeled by primer extension with 6-arboxyfluorescein (6-FAM) 5'-labeled reporter sequence-specific primer (2 min at 95 C, 20 s at 68 C and 10 min at 72 C) and these products were digested with 5U of HpaI (New England Biolabs) for 2h at 37 C. The fragments were purified using Qiaquick PCR columns (Qiagen), analyzed on an ABI 3130xL genetic analyzer (Applied Biosystems) with peak positions identified by using a set of X-rhodamine (ROX)-labeled MapMarker1000 molecular weight standards (BioVentures). The raw capillary electrophoresis data was processed using Attagraph software (Attagene).
For `CCCOC(=O)NCCCN(C)C`, the result was inactive.
In the case of `CCOC(=O)COc1cc(-n2ncc(C(F)(F)F)c(C)c2=O)c(F)cc1Cl`, the outcome was inactive.
Still for that read-out and setting: for `COC(=O)c1ccc(I)cc1S(=O)(=O)NC(=O)Nc1nc(C)nc(OC)n1` the value was “inactive”; for `C#CCOC(=O)[C@@H](C)Oc1ccc(Oc2ncc(Cl)cc2F)cc1`, “inactive”.
`C[C@]12CC[C@@H]3c4ccc(O)cc4C[C@@H](CCCCCCCCCS(=O)CCCC(F)(F)C(F)(F)F)[C@H]3[C@@H]1CC[C@@H]2O` (stereo not given in full): the AC50 was 0.376 µM (active) and the outcome was inactive.
`COC(=O)c1ccccc1S(=O)(=O)NC(=O)Nc1nc(OC(F)F)cc(OC(F)F)n1`: the outcome was inactive.
On the same count and under the same terms, the entry for `COc1nc(C)nc(NC(=O)NS(=O)(=O)c2ccccc2OCCCl)n1` is “inactive”; for `O=C(O)C1(C(=O)Nc2ccc(Cl)cc2Cl)CC1` it is “inactive”.
On to `CCCCOC(=O)[C@@H](C)Oc1ccc(Oc2ccc(C(F)(F)F)cn2)cc1`, for which the result was inactive.
Consider `CN(C)C(=O)Nc1ccc(Cl)c(Cl)c1`, for which the outcome was inactive.
Turning to `CCOC(=O)C(C)Oc1ccc(Oc2nc3ccc(Cl)cc3o2)cc1` (stereo not given), the result was inactive.
On the same count and under the same terms, for `CCC(O)=C1C(=O)CC(C(=O)O)CC1=O` (stereo not given) the value was “inactive”; for `COCCO`, “inactive”.
In the case of `COC(=O)CSc1cc(N=c2sc(=O)n3n2CCCC3)c(F)cc1Cl`, the outcome was inactive.
Take `CCCCOCCOCCOCc1cc2c(cc1CCC)OCO2`: the AC50 was 8.08 µM (active).
Consider `CC(C)CCCCCCc1ccc(O)cc1`, for which the AC50 was 15.8 µM (active) and the result was inactive.
In the case of `CCOC(=O)[C@H](C)Oc1ccc(Oc2nc3ccc(Cl)cc3o2)cc1`, the result was inactive.
On the same count and under the same terms, the entry for `CC(=O)S[C@@H]1CC2=CC(=O)CC[C@]2(C)[C@H]2CC[C@@]3(C)[C@@H](CC[C@@]34CCC(=O)O4)[C@H]12` is “inactive”.
In the case of `O=C(c1ccc(O)cc1O)c1ccc(O)cc1O`, the outcome was inactive.
For `O=C(O)c1ccccc1`, the outcome was inactive.
Take `C[C@]12C[C@H](O)[C@H]3[C@@H](CCC4=CC(=O)CC[C@@]43C)[C@@H]1CC[C@@H]2C(=O)CO`: the outcome was inactive.
Take `CCCN(CCC)c1c([N+](=O)[O-])cc(C(F)(F)F)c(N)c1[N+](=O)[O-]`: the AC50 is 29.7 µM (active).
Take `COC(=O)c1ccccc1C(=O)O`: the outcome was inactive.
On the same count and under the same terms, the entry for `CCOC(=O)c1ccc(O)cc1` is “inactive”; for `CCC(C)OC(=O)N1CCCCC1CCO` (stereo not given) it is “inactive”.
As for `c1ccc(Nc2ccccc2)cc1`, the result was inactive.
For `C=CCOC(Cn1ccnc1)c1ccc(Cl)cc1Cl` (stereo not given), the outcome was inactive.
On the same count and under the same terms, the entry for `CCOC(=O)C(C)Oc1ccc(Oc2cnc3cc(Cl)ccc3n2)cc1` (stereo not given) is “inactive”; for `CCNc1nc(N)nc(Cl)n1` it is “inactive”.
On to `CC1(C)C(C=C(Cl)Cl)C1C(=O)OCc1cccc(Oc2ccccc2)c1` (stereo not given), for which the outcome was inactive.
On to `CCCCC(CC)CN1C(=O)C2C3C=CC(C3)C2C1=O` (stereo not given), for which the AC50 is 50 µM (active).
In the case of `CC(C)(c1ccc(O)cc1)c1ccc(O)cc1`, the result was inactive.
As for `CCSC(=O)N(CC(C)C)CC(C)C`, the result was inactive.
Consider `COc1c(Cl)ccc(Cl)c1C(=O)O`, for which the outcome was inactive.
As to `N[C@@H](Cc1cc(I)c(Oc2ccc(O)c(I)c2)c(I)c1)C(=O)O`, the outcome was inactive and the AC50 is 24.4 µM (active).
With `N#CSCSc1nc2ccccc2s1`, the result was inactive.
Turning to `CCOC(=O)NCCOc1ccc(Oc2ccccc2)cc1`, the AC50 was 50 µM (active).
